Screens: PubChem, National Center for Advancing Translational Sciences (NCATS)
Pf growth 48h = Primary qHTS for delayed death inhibitors of the malarial parasite plastid, 48 hour incubation | AID 504832, 2011 | P. falciparum luciferase growth in erythrocytes, 48 h | 310,000 tested, 5.9% active | Potency, µM (top dose mostly 28.7 µM), for inactives: top-dose activity change, negative = inhibition, most hits filed as inhibitors; active = well fitted inhibition curve with a large enough effect; inconclusive = small, poorly fitted or top-dose-only effect, or another doubt; inactive = no such curve, though single readings can be large or run the other way; note: potency is the fitted concentration of half-maximal effect; % is set by controls: 0 for no effect and ±100 for the full control effect
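Parasite viability was followed by luminescence of a genomically integrated firefly luciferase. Cultures held 0.1% parasitemia at 2% hematocrit (final), incubated under 5% CO2 at 37 C.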
SARS PLP yeast = qHTS of Yeast-based Assay for SARS-CoV PLP | S. cerevisiae expressing SARS-CoV PLpro, growth rescue | Potency, µM (top dose mostly 32.9 µM), inactives show at the highest dose activity, positive = growth rescue, usual class: activators | 330,000 tested, 0.19% active | AID 485353, 2010; note: potency is the fitted concentration of half-maximal effect; 0% is about no effect; nearly all actives have a fitted effect of over 55% in size
Pf growth 96h = Primary qHTS for delayed death inhibitors of the malarial parasite plastid, 96 hour incubation; P. falciparum luciferase reporter growth, 96 h; Potency, µM (series often up to 28.7 µM), without a hit: at the top dose activity change, negative = inhibition, hits mostly inhibitors; 320,000 tested, 6.9% active; AID 504834, 2011; active = well fitted inhibition curve with a large enough effect; inconclusive = small, poorly fitted or top-dose-only effect, or another doubt; inactive = no such curve, though single readings can be large or run the other way; note: potency is the fitted concentration of half-maximal effect; % is set by controls: 0 for no effect and ±100 for the full control effect
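P. falciparum expressing integrated firefly luciferase grown in erythrocytes (2% hematocrit, 0.05% parasitemia final) with compounds for 96 hours at 37 C, 5% CO2. Growth inhibition read as loss of luminescence after adding luciferase detection reagent.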
NS1 inh = qHTS Assay for Inhibitors of Influenza NS1 Protein Function | Potency, µM (titrated, usually from 46.1 µM), inactives show at the top dose activity, positive = more growth | 270,000 tested, 0.4% active | AID 2326, 2010; note: potency is the fitted concentration of half-maximal effect; actives are rising curves; nearly all actives have a fitted effect of over 50% in size
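Recovery from NS1-induced slow growth read by OD600 in budding yeast switched to galactose assay medium (pH 6.0, -URA) at 1:100 dilution. Compound 23 nl per well; the matching strain lacking NS1 serves as control.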
CHX counter = Cycloheximide Counterscreen for Small Molecule Inhibitors of Shiga Toxin; cell reporter, cycloheximide protein synthesis inhibition counterscreen; max response, %; 300,000 tested, 12% active; AID 2314, 2010; in the data active = max response mostly above about 13%, no sharp cut-off; inactive = mostly below about 14%; note: read at 38.3 µM for the half of the compounds with a filed dose; 0% is about no effect
Shiga inhibitor = A qHTS for Small Molecule Inhibitors of Shiga Toxin. Vero cells, Shiga toxin protein synthesis inhibition reporter. inhibition, % at 38.7 µM. 290,000 tested, 9.2% active. AID 2315, 2010; in the data active = inhibition mostly above about 28%, no sharp cut-off; inactive = mostly below about 43%; note: 0% is about no effect
* marks the source's active call; other numbers are inactive results. An excerpt weighted towards active compounds, which were near 21% of everything screened. Unless noted, calls come from the whole dose curve.

How did O=[N+]([O-])c1cccc(-c2nnc(-c3ccccc3)o2)c1 do in these assays?
Pf growth 48h: 88.9%; SARS PLP yeast: 0.4%; Pf growth 96h: 11.4%; NS1 inh: -5.1%; CHX counter: 45.4*; Shiga inhibitor: 67.5*

Results for COc1ccc(-c2cn3cccnc3n2)cc1NC(=O)C(C)Oc1ccccc1 (stereo not drawn) ?
Pf growth 48h: 13.1µM*; SARS PLP yeast: inconclusive; Pf growth 96h: 8.4%; NS1 inh: -3.6%; CHX counter: 12.1; Shiga inhibitor: 35.8

What do the screens show for `CCCc1cnc(N2CCN(S(C)(=O)=O)CC2)nc1`?
Pf growth 48h: inconclusive; SARS PLP yeast: 0.7%; Pf growth 96h: 61.8%; NS1 inh: 3.1%; CHX counter: 23.2*; Shiga inhibitor: 40.6

What do the screens show for `COc1ccc(Nc2nnc(Cc3ccncc3)c3ccccc23)c(OC)c1`?
Pf growth 48h: -57.7%; SARS PLP yeast: 0.7%; Pf growth 96h: 20.3%; NS1 inh: 9.7%; CHX counter: 10.3; Shiga inhibitor: 12.6

Results for CNc1ncc(C(=O)c2ccc(Cl)cc2)s1 ?
Pf growth 48h: 171.0%; SARS PLP yeast: -5.5%; Pf growth 96h: 183.2%; NS1 inh: -23.5%; CHX counter: 34.7*; Shiga inhibitor: 69.3*

Results for O=C(NCc1ccccc1)C1CC(=O)N(c2ccc(OCC(=O)N3CCOCC3)cc2)C1 (stereo not drawn) ?
Pf growth 48h: 8.2%; SARS PLP yeast: 1.6%; Pf growth 96h: 44.4%; NS1 inh: 1.3%; CHX counter: -3.0; Shiga inhibitor: -19.5

How did COc1ccc(C2(c3ccc(OC)cc3)NC(=O)N(CC(=O)Nc3cc(C)ccc3OC)C2=O)cc1 do in these assays?
Pf growth 48h: inconclusive; SARS PLP yeast: 5.1%; Pf growth 96h: inconclusive; NS1 inh: 10.4%; CHX counter: 32.7*; Shiga inhibitor: 116.0*

What do the screens show for `Cc1ccc2oc(-c3ccc(NC(=O)c4ccc5c(c4)OCO5)cc3)nc2c1`?
Pf growth 48h: 72.6%; SARS PLP yeast: 6.7%; Pf growth 96h: 28.9%; NS1 inh: 5.3%; CHX counter: 36.6*; Shiga inhibitor: 58.4*

How did O=C(CCCOc1ccccc1)N1CCN(S(=O)(=O)c2ccc(Cl)cc2)CC1 do in these assays?
Pf growth 48h: 11.7µM*; Pf growth 96h: 8.7%

What do the screens show for `CN1/C(=C\C=C2/C(=O)Oc3ccccc3C2=O)C(C)(C)c2ccccc21`?
Pf growth 48h: 11.7µM*; SARS PLP yeast: 8.2%; Pf growth 96h: inconclusive; NS1 inh: -0.1%; CHX counter: 38.8*; Shiga inhibitor: 40.2*

Results for C/C(=N\NC(=O)c1c(Br)c(C)nn1C)c1cccc(NC(=O)c2ccccc2F)c1 ?
Pf growth 48h: 21.8%; SARS PLP yeast: -3.4%; Pf growth 96h: 13.0%; NS1 inh: -1.7%; CHX counter: 20.7*; Shiga inhibitor: 66.2*

How did Cc1ccc(N2CC(C(=O)Nc3ncc([N+](=O)[O-])s3)CC2=O)cc1 (stereo not drawn) do in these assays?
Pf growth 48h: 12.2%; SARS PLP yeast: 1.9%; Pf growth 96h: -14.6%; NS1 inh: -4.3%; CHX counter: 0.3; Shiga inhibitor: 19.1

Results for COc1ccc(-n2nc(C(=O)NCC(=O)NCc3ccc(F)cc3)c3ccccc3c2=O)c(OC)c1 ?
Pf growth 48h: 8.4%; SARS PLP yeast: 2.9%; Pf growth 96h: 10.4µM*; NS1 inh: 2.7%; CHX counter: 0.8; Shiga inhibitor: -9.2

How did COc1cc(CCN2C(=O)N[C@@H](c3cccc(C(F)(F)F)c3)C(C(C)=O)=C2C)cc(OC)c1OC do in these assays?
Pf growth 48h: 13.1µM*; SARS PLP yeast: 6.0%; Pf growth 96h: 10.4µM*; NS1 inh: -7.8%; CHX counter: -0.9; Shiga inhibitor: 2.5

Results for CN(C)CCn1c2c(c(SCC(=O)Nc3ccc4c(c3)OCCO4)nc1=O)CCCC2 ?
Pf growth 48h: inconclusive; SARS PLP yeast: 0.6%; Pf growth 96h: -7.2%

What do the screens show for `COC(=O)[C@@]1(Cc2ccc(F)cc2)[C@H]2c3cc(C(=O)N(C)C)n(Cc4ccccn4)c3C[C@H]2CN1C(=O)c1ccccc1`?
Pf growth 48h: 3.29µM*; SARS PLP yeast: -17.0%; Pf growth 96h: 2.94µM*; NS1 inh: -17.2%; CHX counter: -5.4; Shiga inhibitor: 8.8

How did CCn1c(-c2ccccc2Cl)nn(CC(=O)Nc2cc(Cl)ccc2Cl)c1=S do in these assays?
Pf growth 48h: inconclusive; SARS PLP yeast: 4.9%; Pf growth 96h: 10.4µM*; NS1 inh: 3.9%; CHX counter: -3.8; Shiga inhibitor: -11.3

How did COc1ccc(CC(=O)Nc2ccc(N3CCCCC3)cc2)cc1 do in these assays?
Pf growth 48h: 12.7%; SARS PLP yeast: -1.0%; Pf growth 96h: 28.1%; CHX counter: 24.5; Shiga inhibitor: 31.7

How did COc1ccc(NC(=O)CN2CCN(C3c4ccccc4-c4ccccc43)CC2)cc1 do in these assays?
Pf growth 48h: inconclusive; SARS PLP yeast: -13.5%; Pf growth 96h: inconclusive; NS1 inh: -5.8%; CHX counter: 57.3*; Shiga inhibitor: 41.5*

How did Cc1ccc(C2C3=C(CC(C)(C)CC3=O)OC3=C2C(=O)CC(C)(C)C3)cc1 do in these assays?
Pf growth 48h: 10.4µM*; SARS PLP yeast: 11.5%; Pf growth 96h: -6.1%; NS1 inh: 1.9%; CHX counter: -4.6; Shiga inhibitor: -1.4

Results for CC(C)S(=O)(=O)c1csc(C(=O)Nc2ccc(F)cc2)c1N ?
Pf growth 48h: 228.3%; SARS PLP yeast: -11.7%; Pf growth 96h: 328.3%; NS1 inh: 1.0%; CHX counter: 41.9*; Shiga inhibitor: 53.5

Results for CCN(CC)c1ccc(NC(=O)COc2ccccc2C#N)cc1S(=O)(=O)Nc1ccc(OC)cc1 ?
Pf growth 48h: 8.28µM*; SARS PLP yeast: 7.9%; Pf growth 96h: 4.15µM*; NS1 inh: 12.6%; CHX counter: 10.1; Shiga inhibitor: 44.0*

Results for [O-]/[N+](=C/c1cccnc1)c1ccc(Br)cc1 ?
Pf growth 48h: 142.9%; SARS PLP yeast: 1.1%; NS1 inh: -0.2%; CHX counter: 37.0*; Shiga inhibitor: 93.5*

How did O=[N+]([O-])c1ccccc1OCCN1CCCC1 do in these assays?
Pf growth 48h: 25.0%; SARS PLP yeast: -12.0%; Pf growth 96h: -97.7%; NS1 inh: 9.2%; CHX counter: -2.1; Shiga inhibitor: 23.0

How did CCNC(=S)Nc1ccc(C)c(S(=O)(=O)Nc2ccccc2OC)c1 do in these assays?
Pf growth 48h: -5.0%; SARS PLP yeast: 0.1%; Pf growth 96h: 5.3%; NS1 inh: 3.2%; CHX counter: -0.6; Shiga inhibitor: -5.5

Results for CCO[C@H]1OC(C(=O)N2CCN(Cc3ccc4c(c3)OCO4)CC2)=C[C@@H](C)[C@@H]1CCCO ?
Pf growth 48h: -1.4%; SARS PLP yeast: -0.6%; Pf growth 96h: 3.1%; NS1 inh: -0.3%; CHX counter: 1.4; Shiga inhibitor: 2.4
